Reference: PubChem BioAssay
The source made the active and inactive calls.

Columns and labels:
[1] = tested on: XIP peptide (Xip251-270) binding; assay: XIP fragment 251-270 binding compounds – biochemical, small-molecule microarray, fluorescence 635/667 nm, 0.1 µg/mL protein, primary screen (AID 1182); details: fluorescent protein binding, 635 nm, higher = more signal, called active from +8 up or from −8 down
XIP peptide (Xip251-270) = assay: compounds binding XIP fragment 251-270 – biochemical, small-molecule microarray, fluorescence 635/667 nm, 0.5 µg/mL protein, primary screen (AID 1183); details: fluorescence 635 nm, higher = more signal
[2] = blood-stage malaria parasite viability loss – strain 3D7, DAPI fluorescence, 100 nL, primary screen (AID 1184);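 further: parasites grown inside human red blood cells in medium with human serum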; details: P. falciparum 3D7 growth, 3 d, higher = more signal
[3] = molecular target: Homeobox protein Hox-A13 (Mus musculus) (UniProt Q62424); assay: disruptors of Hoxa13 oligonucleotide interaction – biochemical, fluorescence polarization, labeled oligonucleotide, primary screen (AID 1185); details: Hoxa13:DNA binding, 15 min, higher = more signal, called active from +8 up or from −8 down
Sequence of Homeobox protein Hox-A13 (Mus musculus) (Q62424 whole entry, looked up): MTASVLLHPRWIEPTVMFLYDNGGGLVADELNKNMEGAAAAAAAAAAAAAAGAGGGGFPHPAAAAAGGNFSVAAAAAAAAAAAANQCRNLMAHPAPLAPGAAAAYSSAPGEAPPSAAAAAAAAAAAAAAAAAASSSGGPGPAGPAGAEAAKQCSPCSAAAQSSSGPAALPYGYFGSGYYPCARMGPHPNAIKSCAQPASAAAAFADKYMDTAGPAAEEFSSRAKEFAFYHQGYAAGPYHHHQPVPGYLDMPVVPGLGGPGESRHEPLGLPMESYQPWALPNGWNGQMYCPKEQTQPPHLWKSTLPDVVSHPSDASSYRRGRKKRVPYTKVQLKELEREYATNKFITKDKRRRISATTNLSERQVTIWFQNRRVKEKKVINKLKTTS

| Structure (SMILES) | composite z-score [1] | composite z-score (XIP peptide (Xip251-270)) | z-score [2] | z-score [3] |
| --- | --- | --- | --- | --- |
| CC(=O)OC[C@H]1O[C@@H](ON=C(C)CCN2CCc3nc(-c4ccccc4)c(-c4ccccc4)cc3C2)[C@H](OC(C)=O)[C@@H](OC(C)=O)[C@@H]1OC(C)=O | 0.0113 (inactive) | 0.71 | -1.08 | -5.05 (inactive) |
| C#CCCCON=C1C[C@@H](O)[C@@H](O)[C@@H]2[C@@H]3C(=O)N(c4cccc(Oc5ccccc5)c4)C(=O)[C@@H]3CC[C@@H]12 | -0.0382 (inactive) | 0.481 | -1.96 | -5.65 (inactive) |
| CC(CCN1CCc2nc(-c3ccccc3)c(-c3ccccc3)cc2C1)=NO[C@H](C)c1cn([C@@H]2COC[C@H]2O)nn1 | -0.378 (inactive) | 0.175 | 0.429 | -5.45 (inactive) |
| CO[C@H]1COC(=O)[C@H](C)NC(=O)[C@@H](C)COC(=O)CC=C[C@@H]1C | 0.166 (inactive) | 0.518 | 0.336 | -0.467 (inactive) |
| CCOC(=O)CCN1C(=O)[C@H]2[C@H]3[C@H](O)[C@H](O)CC(=NOC[C@@H](O)COCc4ccco4)[C@H]3CC[C@H]2C1=O | 0.378 (inactive) | 0.328 | -1.44 | -3.71 (inactive) |
| CC(C)[C@@H](OCc1ccccc1)[C@H](C)C=NO[C@H](C)c1cn([C@H](CO)Cc2ccccc2)nn1 | -0.2 (inactive) | 0.353 | 0.325 | -4.42 (inactive) |
| COc1ccc(-c2ccc3c(n2)CCCN3CC(O)CN2CCCc3nc(C)c(C)cc32)cc1 (stereo not given) | 2.32 (inactive) | 0.79 | 0.618 | -9.12 (active) |
| Cc1cc2c(nc1C)CCCN2CC(O)CN1CCN(C)CC1 (stereo not given) | 1.11 (inactive) | 0.362 | 0.547 | -3.1 (inactive) |
| CC(=O)C[C@H](O)[C@@H](NC(=O)OC(C)(C)C)C(C)C | -0.0306 (inactive) | -0.161 | -1.24 | 0.787 (inactive) |
| CCOC(=O)[C@H](Cc1ccccc1)NC(=O)CCC1CC(OC(=O)NCc2ccc3c(c2)OCO3)CC2(CCCC(COC(=O)NCc3ccccc3)O2)O1 (stereo not given in full) | -0.148 (inactive) | 0.389 | -1.76 | -0.513 (inactive) |
| CCN1C(=O)[C@H]2[C@H]3[C@H](O)[C@H](O)CC(=NOCc4ccccc4)[C@@H]3CC[C@H]2C1=O | -0.161 (inactive) | 0.465 | -0.165 | 0.697 (inactive) |
| CC(=O)O[C@H]1C2=C(C(=O)[C@@H]3O[C@@H]31)[C@H]1C(C)O[C@@H]2[C@@]23C(=O)[C@@H]4O[C@@H]4[C@@H](O)C2=CO[C@H](C)[C@@H]13 (stereo not given in full) | -0.179 (inactive) | -0.697 | -0.771 | -0.465 (inactive) |
| CCc1cc2c(nc1CC)CCN(CCC(C)=NOC[C@@H](O)COCc1ccco1)C2 | 2.62 (inactive) | 0.679 | 0.15 | -6.02 (inactive) |
| CC(C)[C@@H](OCc1ccccc1)[C@H](C)C=NOC[C@@H](C)[C@H](OCc1ccccc1)C(C)C | 0.468 (inactive) | -0.185 | 0.128 | 0.24 (inactive) |
| O=C1[C@H]2[C@H]3[C@H](O)[C@H](O)CC(=NOCc4ccccc4)[C@H]3CC[C@H]2C(=O)N1c1cccc(Oc2ccccc2)c1 | 0.297 (inactive) | 0.723 | -0.835 | -1.3 (inactive) |
| CCc1cc2c(nc1CC)CCN(CCC(C)=NOC(C)CN1CCCc3nc(C)c(C)cc31)C2 (stereo not given) | 1.36 (inactive) | 0.561 | 0.74 | -9.89 (active) |
| CCN1C(=O)[C@H]2[C@H]3[C@H](O)[C@H](O)CC(=NOCC=C(C)CCC=C(C)C)[C@H]3CC[C@H]2C1=O | 1.09 (inactive) | 0.762 | 1.97 | 0.0102 (inactive) |
| Cc1ccc(S(=O)(=O)N[C@@H]2COC(=O)[C@H](C)COC(=O)CC=C[C@H]2C)cc1 | -0.396 (inactive) | -0.152 | -0.18 | -0.424 (inactive) |
| CC(CCC(=O)OC[C@H]1O[C@H](C#Cc2ccccc2)C=C[C@@H]1Oc1ccc(C)cc1)=NOC[C@@H](O)[C@H]1O[C@@H]2OC(C)(C)O[C@@H]2[C@H]1O | 0.0901 (inactive) | -0.823 | -0.521 | -2.3 (inactive) |
| CC=CC1=C(CO)[C@H](O)[C@H]2O[C@H]2[C@H]1O | -0.461 (inactive) | -0.229 | 0.337 | -0.532 (inactive) |
| COc1cccc([C@@H]2Oc3ccc(Br)cc3C(=O)[C@H]2O)c1 | 2.46 (inactive) | 0.181 | 0.988 | -1.54 (inactive) |
| O=C1[C@H]2[C@H]3[C@H](O)[C@H](O)CC(=NOCc4ccccc4)[C@@H]3CC[C@H]2C(=O)N1C1CCCCC1 | -0.112 (inactive) | 0.0602 | -0.368 | -5.72 (inactive) |
| CCCNC(=O)OC[C@H]1O[C@H](CCON=C2[C@H]3CCn4c(=O)n(-c5ccccc5)c(=O)n4[C@H]3[C@H](O)[C@@H]3O[C@H]23)C=C[C@@H]1Oc1ccc(OC)cc1 | 0.118 (inactive) | 0.592 | -1.01 | -6.53 (inactive) |

| Structure (SMILES) | composite z-score [1] | composite z-score (XIP peptide (Xip251-270)) | z-score [2] | z-score [3] |
| --- | --- | --- | --- | --- |
| CC(=O)OC[C@H]1O[C@H](CC=NOC[C@@H](C)[C@H](OCc2ccccc2)C(C)C)C=C[C@@H]1OC(C)=O | -0.655 (inactive) | -0.303 | -0.46 | -5.81 (inactive) |
| Cn1c(=O)n2n(c1=O)[C@H]1[C@H](O)[C@@H]3O[C@@H]3C(=NOC[C@@H](O)COCc3ccco3)[C@H]1CC2 | 3.04 (inactive) | 0.265 | 0.192 | 0.445 (inactive) |
| CCCCc1nc2c(c3c1C[C@H](C)OC3)CN(CCC(C)C)CC2 | 0.172 (inactive) | 0.715 | -0.522 | -5.63 (inactive) |
| COC(=O)[C@H](C)NC(=O)CCC1CC(OC(=O)NCc2cccc3ccccc23)CC2(CCCC(COC(=O)NCC3CCCCC3)O2)O1 (stereo not given in full) | 0.0034 (inactive) | 0.689 | -1.96 | -2.34 (inactive) |
| CCOC(=O)NN=C1C[C@@H](O)[C@@H](O)[C@@H]2[C@@H]3C(=O)N(C4CCCCC4)C(=O)[C@@H]3CC[C@H]12 | 0.67 (inactive) | 0.485 | -1.68 | -1.77 (inactive) |
| CO[C@@H]1COC(=O)[C@@H]2CCCN2C(=O)[C@@H](C)COC(=O)[C@H](COCc2ccccc2)NC(=O)CC=C[C@H]1C | -0.33 (inactive) | 0.0728 | -0.67 | -0.767 (inactive) |
| CCOC(=O)NN=C1C[C@@H](O)[C@@H](O)[C@@H]2[C@@H]3C(=O)N(C(C)(C)C)C(=O)[C@@H]3CC[C@@H]12 | 0.63 (inactive) | -0.145 | 0.439 | -1.69 (inactive) |
| CC(C)=CCCC(C)=CCON=C1[C@H]2CCn3c(=O)n(Cc4cc5c(cc4Cl)OCO5)c(=O)n3[C@H]2[C@H](O)[C@@H]2O[C@H]12 | -0.0418 (inactive) | 0.208 | -1.17 | -1.16 (inactive) |
| CC(CCC(=O)OC[C@H]1O[C@H](C#Cc2ccccc2)C=C[C@@H]1Oc1ccc(C)cc1)=NO[C@@H](C)c1cn([C@H](CO)Cc2ccccc2)nn1 | 0.692 (inactive) | 0.54 | -1.02 | -2.38 (inactive) |
| O=C1[C@H]2[C@H]3[C@H](O)[C@H](O)CC(=NOCc4ccccc4)[C@@H]3CC[C@H]2C(=O)N1Cc1ccccc1 | -0.22 (inactive) | -0.0597 | 0.0087 | -0.38 (inactive) |
| COC(=O)CC=C[C@H](C)[C@@H](OCc1ccccc1Br)C(C)C | 0.864 (inactive) | -0.039 | -0.0811 | -0.388 (inactive) |
| COC(=O)[C@H](C)NC(=O)[C@@H](C)CO | 0.316 (inactive) | 0.332 | -0.613 | -1.61 (inactive) |
| CC(C)CON=C1C[C@@H](O)[C@@H](O)[C@@H]2[C@@H]3C(=O)N([C@@H](C)c4ccccc4)C(=O)[C@@H]3CC[C@H]12 | -0.0093 (inactive) | 0.402 | 0.529 | 0.0364 (inactive) |
| C[C@H]1Cc2c(-c3ccccc3)nc3c(c2CO1)CN(CCOc1ccccc1)CC3 | 0.15 (inactive) | 0.771 | 1.18 | -5.41 (inactive) |
| CC(C)CON=C1[C@H]2CCn3c(=O)n(-c4ccccc4)c(=O)n3[C@H]2[C@H](O)[C@@H]2O[C@H]12 | 0.142 (inactive) | 0.263 | -1.94 | -0.738 (inactive) |
| CC(C)CON=C1C[C@@H](O)[C@@H](O)[C@@H]2[C@@H]3C(=O)N(Cc4ccccc4)C(=O)[C@@H]3CC[C@@H]12 | -0.347 (inactive) | -0.229 | -0.388 | -0.596 (inactive) |
| COc1ccc(O[C@H]2C=C[C@@H](c3ccccc3)O[C@@H]2COC(=O)CCC(C)=NOC(C)CN2CCCCc3nc(C)c(C)cc32)cc1 (stereo not given in full) | 0.422 (inactive) | -0.674 | -1.34 | -2.19 (inactive) |
| O=C(NN=C1C[C@@H](O)[C@@H](O)[C@@H]2[C@@H]3C(=O)N(c4cccc(Oc5ccccc5)c4)C(=O)[C@@H]3CC[C@@H]12)OCc1ccccc1 | -0.0987 (inactive) | 0.381 | -0.763 | -4.96 (inactive) |
| CCOC(=O)[C@H](CC(C)C)NC(=O)CCC1CC(OC(=O)NCc2cccc3ccccc23)CC2(CCCC(COC(=O)NCCN3CCOCC3)O2)O1 (stereo not given in full) | 0.0634 (inactive) | 0.464 | -1.71 | -4.01 (inactive) |
| CCOC(=O)[C@H](Cc1ccccc1)NC(=O)CCC1CC(OC(=O)NCc2ccc3c(c2)OCO3)CC2(CCCC(COC(=O)NCC(c3ccccc3)c3ccccc3)O2)O1 (stereo not given in full) | 0.48 (inactive) | 0.308 | -0.909 | -3.45 (inactive) |
| C[C@H]1CC[C@@H](C(=O)O)N[C@@H]1c1ccc(C#CCN(C)C)cc1 | 0.908 (inactive) | 0.512 | -0.0492 | -1.16 (inactive) |
| CCc1cc2c(nc1CC)CCN(CCC(C)=NOC[C@@H](O)[C@H]1O[C@@H]3OC(C)(C)O[C@@H]3[C@H]1O)C2 | 0.221 (inactive) | 0.267 | 0.204 | -5.4 (inactive) |
